# Source: ChEMBL document CHEMBL3988442, “University of Dundee, Small-Polar-MMV Screening Library” (2021)
# In all, about 48,000 compounds went through this assay and about 13,000 (27%) showed an effect of 50% or more. The list shows a part of the results.
# System: Wolbachia pipientis
# Assay: Anti-Wolbachia Cell-Based Screen
# Assay type: functional
# Design: scale not given: in the data most compounds retested in dose-response had high values
# Conditions: 5 µM
row,Structure (SMILES),Percent Effect [%]
1,O=C(CCc1ccccn1)NC1CCN(c2cccc(Cl)c2)C1 (configuration not stated),3.633
2,CN(C)CCNc1c(-c2ccccc2)c(=O)c1=O,102.6
3,CN(C)C1(CNC(=O)c2c(O)cc(Cl)cc2Cl)CCOCC1,85.78
4,CC(NC(=O)C1CC1)c1cc(O)nc(-c2cccnc2)n1 (configuration not stated),92.57
5,CCCNC(=O)Cn1c(-n2nc(C)cc2C)nc(CCC)cc1=O,109.3
6,CN1CCC(Cc2noc(-c3cccc(OCC(N)=O)c3)n2)CC1,14.54
7,CN1CCOC(C(=O)N(C)c2ccc3c(c2)CCO3)C1 (configuration not stated),-1.104
8,COCCN1CCn2cc(CN(C)Cc3ccco3)nc2C1,6.66
9,CCC(Nc1cccc(OC)c1)C(=O)N(CCOC)Cc1cnn(C)c1 (configuration not stated),-17.99
10,CC(C)NC(=O)N1CCC2(COCc3cnc(-c4ccccc4)nc32)C1 (configuration not stated),-4.544
11,Cc1cc(Cl)ccc1-n1ncc(C(=O)NCC2COC(C)(C)O2)c1N (configuration not stated),154.2
12,CCCN1CCC(Cc2noc(-c3cc4cccnc4nc3C)n2)CC1,109.3
13,CCN(Cc1nnnn1C1CC1)c1cc(C)ccc1C,-3.19
14,COCCN(Cc1ccoc1)C(=O)CSc1ccc(F)cc1,117.6
15,N#Cc1ccccc1OCCN1CCCCC1Cn1cncn1 (configuration not stated),-1.923
16,NC(=O)C1CCN(C(=O)c2cccc(OCc3cscn3)c2)CC1,-9.747
17,Cc1csc2c(=O)n3c(nc12)CCN(C(=O)c1ccccn1)CC3,118.3
18,CCN(Cc1nc(COC)no1)C(=O)CCNC(=O)c1ccccc1F,-2.73
19,CN(c1ccc(C(N)=O)nn1)C1CCC1,4.967
20,Cc1n[nH]c(C)c1CCCNCc1cn(CCC(N)=O)c2ccccc12,-2.861
21,O=C(O)C(F)(F)F.O=S(=O)(C1CC1)N1CCC2(CCN(Cc3nccs3)CC2)CC1,-4.722
22,O=C(Nc1ccc(Cl)cn1)C1CCCN(Cc2ccccn2)C1 (configuration not stated),22.45
23,COCC1c2nnn(C)c2CCN1C(=O)COc1ccccc1C (configuration not stated),112
24,Cn1ccnc1CCNC(=O)NCCC1CCCCO1 (configuration not stated),-7.857

row,Structure (SMILES),Percent Effect [%]
1,CCN(C(C)c1cccc(O)c1)S(=O)(=O)c1cccnc1 (configuration not stated),-1.511
2,CS(=O)(=O)c1ccccc1C(=O)NCCCN1CCc2ccccc2C1,5.39
3,CN1CCN(C(=O)c2cncc(CC3CCCN(C)C3)c2)CC1 (configuration not stated),-11.29
4,O=C(CSc1nnc[nH]1)NCc1cccs1,-6.872
5,Cc1cnc2c(c1)N(C(=O)c1ccc(=O)n(C)c1)CCO2,10.48
6,CCc1nccn1C1CCCN(C(=O)c2cnn3ccc(C)nc23)C1 (configuration not stated),-1.055
7,CNC(=O)C1(c2cnccn2)CCCN1C(=O)c1cccnc1OC (configuration not stated),97.1
8,COc1ccc(CN(C)Cc2cccc(C#N)c2)c(OC)c1,0.7087
9,COc1cc(F)c(S(=O)(=O)N2CCN(C)Cc3ccccc32)cc1OC,-10.31
10,CN(CCc1ccccn1)C(=O)c1cn2c(n1)CNCC2,-0.4774
11,COc1ccc(CN(CCC#N)CCN2CCOCC2)c(OC)c1,118.6
12,COCC1c2nnn(C)c2CCN1C(=O)COc1ccccc1OC (configuration not stated),111.7
13,Cc1cnn(-c2cccc(N3CCCCC3)n2)c1,-2.755
14,O=C(NCc1nn(-c2ccccc2)c2c1CCC2)N1CCSCC1,9.143
15,CN(C)c1ncccc1CNS(=O)(=O)c1ccc(F)cc1F,106.1
16,O=S(=O)(NCCC(O)c1cccs1)c1ccccc1Cl (configuration not stated),10.54
17,CCc1nnc(NCc2cccc(OC)c2OC)o1,1.756
18,CC(C)CC(=O)Nc1c(-c2ccc(F)cc2)ncn1C,20.71
19,Cc1cc(CN2CCC(C3CCN(CCc4ccccc4)C3)CC2)[nH]n1 (configuration not stated),-6.326
20,COc1ncc(CN2CCC3(CCCN(CC4CCCCC4)C3)C2)cn1 (configuration not stated),96.23
21,CNC(=O)c1ccc(OC2CCN(S(C)(=O)=O)CC2)c(Cl)c1,-16.21
22,CCc1nnc2n1CCN(Cc1csc(-c3ncccn3)n1)C2,-18.32
23,CCN(CC)C(=O)CSc1ccc(C(F)(F)F)cn1,0.9721
24,Cc1cnn(C(C)C2CC2)c1NC(=O)c1cnccn1 (configuration not stated),2.38

row,Structure (SMILES),Percent Effect [%]
1,O=C(Cc1cccs1)N1CCOC(c2cccc(O)c2)C1 (configuration not stated),-7.888
2,Cc1ccc(C)c2c(O)cc(CN3CCNC(=O)C3C)nc12 (configuration not stated),-11.58
3,CCN(c1ccc(C(=O)N(Cc2cnn(C)c2)C(C)C)cn1)C(C)C,-13.88
4,Cc1cc(C)n(CC2CCCN2C(=O)c2ccc(N(C)C)nn2)n1 (configuration not stated),107
5,O=C(CN1CCOC(Cn2cccn2)C1)NCc1cccs1 (configuration not stated),2.249
6,CC(C)c1cc(CN2CCC(N)CC2)on1,102.3
7,COc1ccc(CCN2CCC(N3CCN(C)C3=O)CC2)cc1,-2.52
8,N#CCSCCCN1CCN(C(=O)c2ccccc2F)CC1,105.1
9,COc1c(CNCC(O)c2ccccc2)c(C(C)C)nn1C (configuration not stated),92.93
10,CC(C)c1ccc(OCCC(=O)N(C)CC(N)=O)cc1,4.31
11,Cc1nc(C2CCN(C(=O)c3ccnn3C)CC2)c2sccn12,90.51
12,CC(C)(N)c1cn([C@@H]2c3ccccc3C3(CCNCC3)[C@H]2O)nn1,-37.53
13,Cc1ccc(CSCCn2nc3ccccn3c2=O)cc1,-0.2652
14,CCn1ncnc1CN1CCC(CNC(=O)c2ccccc2C#N)C1 (configuration not stated),115.7
15,Cc1ccc(CN2C[C@@H]3CN(CC4CCOCC4)CCO[C@@H]3C2)s1.O=C(O)C(F)(F)F.O=C(O)C(F)(F)F,-6.305
16,CCN1Cc2ccccc2N(C(=O)C2CCC2)CCC1=O,94.47
17,CC(C)N[C@@H]1CO[C@H](CNC(=O)c2ccccc2)[C@H]1O,-5.064
18,Cc1cc2cccc(C(=O)N3CCOC4(CNCCOC4)C3)c2o1 (configuration not stated),-17.55
19,Cc1nc(CN2CCCC2Cn2cccn2)nc2ccccc12 (configuration not stated),5.126
20,CN(C)C[C@H]1C[C@H](CO)CN(C(=O)c2cc(S(N)(=O)=O)ccc2F)C1,-6.33
21,Cc1nc(CSCCC(=O)NCc2cccnc2N(C)C)cs1,-3.36
22,Brc1ccc(CNCc2nnc3n2CCC3)s1.Cl,7.308
23,Cc1nnc(NCCc2nc3ccc(F)cc3n2C)c(C#N)c1C,-11.69
24,CC(C)(C)C(=O)Cn1nc(-c2ccccc2F)ccc1=O,-0.9957
